TLR9-MyD88 block: inhibitors of TLR9-MyD88 association in cells, primary screen, cell-based, CHO, BLA complementation, fluorescence. Toll-like receptor 9 (Homo sapiens) + Myeloid differentiation primary response protein …. CCF4 FRET ratio. inhibition, % at 4.98 µM. 340,000 compounds, 0.21% hits;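 active = inhibition above the mean over all tested compounds plus 3 SD, cut at about 21% in these data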;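 note: 0% = DMSO only wells and 100% = clavulanate BLA inhibitor control wells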
ABCB6 inh 2: ABCB6 transporter inhibitors, primary screen, K562-ABCB6 cells, flow cytometry, MLPCN library; ATP-binding cassette sub-family B member 6 (Homo sapiens), Q9NP58; K562-ABCB6 porphyrin accumulation, 1 h; stronger effect = lower value; fluorescence ratio to DMSO, % at 10 µM; 360,000 compounds, 0.19% hits;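 active = fluorescence ratio to DMSO below 75%, the collection mean minus 3 SD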;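 note: signal is porphyrin accumulated inside mitochondria; 100% equals median channel fluorescence of DMSO control wells; lower ratio means ABCB6 inhibition with less porphyrin fluorescence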
TLR4 MyD88 comp: inhibitors of TLR4-MyD88 association in cells, primary screen, cell-based, HeLa CL3-4, BLA complementation, FRET ratio. HeLa CL3-4 TLR4/MyD88 BLA complementation. AID 861, 2007. inhibition, % at 8.4 µM. Toll-like receptor 4 (Homo sapiens) + Myeloid differentiation primary response protein …. 200,000 compounds, 0.18% hits; in the data active = inhibition above about 25%;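 note: 0% = vehicle and 100% = reference inhibitor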
NOD2 RIPK2 PPI: NOD2-RIPK2 binding disruptors in cells, primary screen, fluorescence, CHO cells, BLA complementation; AID 624267, 2012; CCF4 ratio; 360,000 compounds, 0.38% hits; inhibition, % at 4.98 µM; in the data active = inhibition above about 21%;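 note: 0% = vehicle only and 100% = reference blocker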
Myeloid diff MLP: induction of myeloid progenitor differentiation, primary screen, cell-based, flow cytometry, MLPCN library | ER-HoxA9 myeloid progenitors, lysozyme-GFP differentiation | calls only at 10 µM | 360,000 compounds, 1% hits | AID 624256, 2012;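 active = normalized GFP-positive differentiation at or above the plate's own cutoff, the solvent-only control mean plus 3 SD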;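 note: cells exposed to compound for four days before flow analysis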
The depositor's hits bear a star; i = inactive; ? = inconclusive; . = no result shown; + = active, no number; ! = a repeat was not active. An excerpt weighted towards active compounds, which were near 1.7% of everything screened.

SMILES	TLR9-MyD88 block	ABCB6 inh 2	TLR4 MyD88 comp	NOD2 RIPK2 PPI	Myeloid diff MLP
CN(C(=O)c1ccc(NC(=O)Cc2ccc(NC(=O)C3CCCN(C(=O)C4CCCC4)C3)cc2)cc1)C1CC1 (centres undefined)	-1.1	100.0	.	-5.8	+
COc1ccc(-c2n[nH]c(=S)n2-c2ccc(C)cc2C)cc1	-3.6	97.0	.	1.6	i
COc1ccc([C@H]2C(C#N)=C([S-])N[C@](C)(O)[C@@H]2[n+]2ccccc2)cc1	.	107.0	.	3.1	+
Cc1cccc(NC(=O)CN2C(=O)N/C(=C/c3cc(C)n(C(C)C)c3C)C2=O)c1	6.8	99.0	4.3	-13.3	i
CCN(CC(=O)Nc1c(F)cccc1F)C(=O)/C=C/c1ccc2c(c1)OCO2	1.2	103.0	.	-9.6	i
COc1ccc(C(C(=O)NC(C)(C)C)N(C(=O)CCC(=O)Nc2ccccn2)C2CCCCC2)cc1 (centres undefined)	2.1	96.0	.	-7.2	i
COc1ccc(-c2ccc3c(n2)sc2c(=O)[nH]c(=O)[nH]c23)cc1OC	.	.	-0.2	.	.
CCOCC(=O)N1CCCC(C(=O)OCC)C1 (centres undefined)	-2.4	95.0	-0.3	-10.1	i
O=C1NC(=O)C2(CCCc3ccccc32)N1 (centres undefined)	0.0	98.0	.	8.8	i
C=CCN1C(=O)/C(=c2\sc3nc(=O)c(Cc4ccc(OC)c(OC)c4)nn3c2=O)c2ccccc21	.	11.0*	.	-2.1	i
COc1cc(NC(=S)N2CCN(C/C=C/c3ccccc3)CC2)cc(OC)c1	-9.4	397.0	-20.3	-4.6	+
CC(C)(C)S(=O)N1Cc2cc(C(=O)NCc3ccc(Oc4ccccc4)cc3)nc(-c3cccc(-c4cc5ccccc5o4)c3)c2[C@@H]1CCO (some centres undefined)	.	100.0	.	4.2	i
CC(=O)c1cccc(NC(=O)C(C)OC(=O)c2ccc3ncsc3c2)c1 (centres undefined)	11.1	100.0	.	-8.1	+
CC(C)(C)NC(=O)C(c1ccnc2ccccc12)n1c(=O)c(-c2ccccc2)nc2ccccc21 (centres undefined)	.	.	.	-6.9	i
Cc1cccc(C)c1-n1nnnc1C1(C)CCC(=O)N1CC1CCCCC1 (centres undefined)	.	103.0	.	-26.8	i
CC(=O)c1cc(C(=O)N2CCc3c([nH]c4ccccc34)C2C2CCCCC2)[nH]n1 (centres undefined)	-2.3	153.0	-6.5	-5.7	+
COc1ccc(CCNC(=O)CC2Nc3cc(C)c(C)cc3NC2=O)cc1OC (centres undefined)	4.5	100.0	4.1	-10.8	i
CC(NC(=O)c1ccco1)C(c1cccs1)N1CCN(c2ccccc2F)CC1 (centres undefined)	0.9	106.0	20.9	3.3	+
COC(C(=O)Nc1cccc(F)c1)c1ccccc1 (centres undefined)	12.6	97.0	15.2	9.4	+
O=C1c2ccccc2C(=O)N1OCCCN1C(=O)c2ccccc2S1(=O)=O	7.5	31.0*	.	-3.6	?
Cc1ccc2c(c1)S/C(=C/c1ccc[n+](C)c1)N2CCO	-6.9	172.0	-5.6	-1.3	+
CCN(CC)C(=O)COc1ccc(N(C)S(=O)(=O)c2ccc(NC(C)=O)cc2)cc1	0.3	92.0	.	-8.7	i
CCc1ccc(OC(=O)Cc2ccc(OC)c(S(=O)(=O)N3CCOCC3)c2)cc1	5.4	89.0	.	4.8	i
O=c1[nH]c(Cc2ccccc2)nc2c1oc1ccccc12	-2.5	97.0	-9.6	-7.5	i
Oc1ccccc1/C=N/Nc1cccc2cccnc12	2.2	100.0	-1.7	5.8	+
Fc1cccc(NCc2cn3ccccc3n2)c1	-1.9	98.0	9.6	-6.3	i
O=c1c2ccccc2sc2ccc(NCCCN3CCOCC3)cc12	2.6	153.0	.	6.5	+
O=c1[nH]c(C2CCCN(S(=O)(=O)c3ccc(F)cc3)C2)nc2c1nnn2Cc1ccc(F)cc1 (centres undefined)	1.2	96.0	.	2.8	i
c1cc2nc(C34CC5CC(CC(C5)C3)C4)[nH]c2cn1	-0.8	734.0	8.8	-7.0	+
ClCc1nnc(-c2cc3c(s2)CCCC3)o1	-6.0	119.0	0.7	-0.9	i
